Each structure is given as a SMILES string. The whole screen tested about 4,100 compounds, of which about 1,600 (39%) were called active. Not shown: some 25% with an inconclusive outcome. Calls follow the shape of the dose curve; as a rule, active = well fitted inhibition curve with a large enough effect; inconclusive = small, poorly fitted or top-dose-only effect; inactive = no such curve, though single readings can be large or run the other way. The list shows a part of the results. Entries that show only a call come without a potency.
Potency is read from the fitted curve at half-maximal effect.

The assay can be described thus: qHTS Validation assay for Inhibitors of Plasmodium falciparum Dd2 growth in vitro. Also: nearly all actives have a fitted effect of over 70% in size. Conditions: P. falciparum Dd2 in RBCs, SYBR Green growth, 72 h; series mostly up to 28.7 µM. The text has this: Malaria, a parasitic disease spread to humans through the bite of a Plasmodium infected Anopheles mosquito, continues to be a global health burden affecting millions of people, with an estimated 228 million cases and 405,000 deaths in 2018. Concerns about safety and limitations of current antimalarial treatments strongly emphasize the need to develop new therapeutic options. The scarce number of chemotypes and validated drug targets with efficacy against the liver stage, have hindered development of new antimalarials. To address this, a chemoprophylactic drug discovery effort was conducted through a combined phenotypic high-throughput asexual blood stage and liver stage screen, providing a robust foundation to identify liver-stage active lead chemotypes. Compounds were initially screened against Plasmodium falciparum Dd2 strain parasites using a in vitro SYBRGreen-1 based 72 hr proliferation assay to identify novel chemotypes to advance to liver stage assays. NIH/NCATS Early Translation Branch Assay Submitter (PI): Anton Simeonov Ph.D.
[…] Assay Protocol: PROTOCOL TABLE (as described by Inglese et al., 2007) SEQUENCE No. (e.g., 1, 2, 3, etc.); PARAMETER (e.g., Cells, Incubation, Reagent, etc.); VALUE; DESCRIPTION SEQUENCE, Parameter, Description 1; Reagent; 3 uL complete malaria growth medium, 1536 TC treated Black clear bottom plate 2; Controls; 23 nL positive control artesunate (300 nM final) to column 1; Neutral control DMSO to columns 2-4 3; Compound; 23 nL of compounds in dose response concentration (29 uM to 0.5 nM final) 4; Reagent; 5 uL malaria infected red blood cells (2.5% hematocrit final, 0.3% parasitemia 5; Time; 72 hours at 37C (5% O2, 5% CO2, 90% N2; 95% Rh) 6; Reagent; 2 uL lysis buffer/SYBRGreen-1, 25 sec shake immediately following dispense 7; Time; ~16 hours at 37C (5% O2, 5% CO2, 90% N2; 95% Rh) 8; Detector; EnVision (PerkinElmer) bottom read at 485/14nm excitation and 535/25 nm emission NOTES (numbers refer to sequence above): 1; Complete Malaria Growth Media: 1X RPMI-1640 w/L-glutamine, 5.5g/L Albumax II, 367 uM Hypoxanthine, 25 mM HEPES, 0.25% Sodium Bicarbonate, 35 uM Gentamicin sulfate 2; Controls were added using the Kalypsis Pintool (Wako USA) equipped with 1536 pinhead 3; Compounds were added in a 7-point, titration with a high final concentration of 29 uM by Pintool from seven inter-plate titrations of library plates and two DMSO control plates at the beginning and end (see Yasgar et al., 2008). 4; Red blood cells infected with Plasmodium falciparum Dd2 parasites were used. 6; Lysis buffer: 20 mM Tris-HCl, 10 mM EDTA, 0.16% Saponin, 1.6% Triton-X, 10X SYBR Green. REFERENCE: Inglese J, Shamu CE, Guy RK. 2007. Reporting data from high-throughput screening of small-molecule libraries. Nat Chem Biol. doi:10.1038/nchembio0807-438 Yasgar A, Shinn P, Jadhav A, Auld D, Michael S, Zheng W, Austin CP, Inglese J, Simeonov A. 2008. Compound Management for Quantitative High-Throughput Screening. J Lab Autom 13:79-89. doi:10.1016/j.jala.2007.12.004
Background: In qHTS, concentration-response curves come from the screen itself.
`CCCCn1c(N)c(N(CC(C)C)C(=O)c2cc(-c3ccc(OC)c(OC)c3)nc3ccccc23)c(=O)[nH]c1=O`: the Potency was 11.9 µM (active).
`Cc1ccc(-c2noc(CCC(=O)Nc3ccc(C)cn3)n2)cc1`: the Potency entry was “inactive”.
For `COc1ccc(OC)c(CNC(=O)C2CCN(c3ncnc4c3nc3n4CCCCC3)CC2)c1` the value was “inactive”; for `CCC(=O)N/C(N)=N/c1nc(C)c2cc(C)c(C)cc2n1`, 9.44 µM (active); for `CCOC(=O)N1CCc2c(sc3c2c(=O)n(CCc2ccccc2)c(=O)n3Cc2c(F)cccc2Cl)C1`, 2.66 µM (active).
As for `COc1ccc(CC(=O)N2CCC(Oc3ncccc3C(=O)N3CCCCC3)C2)cc1` (configuration not stated), the Potency was 9.44 µM (active).
Consider `COc1cc(OC)c(C(=O)N2CCCC2)cc1OC`, for which the Potency entry is “inactive”.
In the case of `CC(C)NC(=O)N1Cc2[nH]cnc2C[C@H]1C(=O)NCc1ccc(Cl)cc1`, the Potency entry is “inactive”.
With `COc1cccc(NC(=O)CCSc2nc(-c3ccco3)cc(C(F)(F)F)n2)c1`, the Potency result was “inactive”.
On to `CCOc1cc(C2CC(=O)NC3=C2C(=O)C(C(=O)OC)C(C)C3)cc(Br)c1O` (configuration not stated), for which the Potency was 6.68 µM (active).
For `CCCCOC(=O)N1CCC(N2CCCC(C(=O)N3CCOCC3)C2)CC1` (configuration not stated) the value was “inactive”.
For the molecule `COCCCn1c(=N)c(C(=O)NCC2CCCO2)cc2c(=O)n3cc(C)ccc3nc21` (configuration not stated), the Potency result is “inactive”.
`N#C/C(=C\c1ccc(Sc2ccc(Cl)cc2)o1)c1nc2ccccc2[nH]1`: the Potency is 2.99 µM (active).
For `CC[C@@H](NC(C)=O)C(=O)N1CCOc2c(cc(-c3cccs3)cc2OC)C1`, the Potency result was “inactive”.
Regarding `O=C(Nc1ccc2c(N3CCOCC3)ncnc2c1)c1ccc(Br)o1`, the Potency was 2.66 µM (active).
For `O=C(CCl)Nc1cccc(-c2cnc3ccccc3n2)c1` the value was 6.68 µM (active).
The result for `Cc1cccc(C)c1-c1nc(C(=O)NCc2ccc(F)cc2)n2ccccc12` reads “inactive”; that for `O=C(c1cn[nH]c1)N1CCC(c2nc(CCOCC3CC3)no2)C1` (configuration not stated), “inactive”; that for `CCc1cccc(NC(=O)C2CCN(C(=O)c3nnn4c3COC(c3ccc(C)cc3)C4)CC2)c1` (configuration not stated), “inactive”.
With `O=C(NCCC1=CCCCC1)C1CCN(C(=O)c2ncn3c2COC(c2ccccc2)C3)CC1` (configuration not stated), the Potency result was “inactive”.
For `Cc1n[nH]c(=S)n(/N=C/c2cccs2)c1=O` the value was “inactive”.
As for `Cc1cc2nc(/C=C/c3nc4cc(C)c(C)cc4[nH]3)[nH]c2cc1C`, the Potency entry is “inactive”.
As for `CC(C)N1CCC(NC(=O)NC2CCCCC2)CC1`, the Potency entry was “inactive”.
For `CC(Sc1nc2cc([N+](=O)[O-])ccc2n1-c1cccc(C(F)(F)F)c1)C(=O)NC(N)=O` (configuration not stated) the value was “inactive”; for `CC1CC(C)CN(C(=O)CCNC(=O)c2ccccc2Cl)C1` (configuration not stated), “inactive”; for `CC(Oc1ccccc1)C(=O)Nc1nc(-c2ccccn2)cs1` (configuration not stated), 8.41 µM (active).
Regarding `O=C(CSc1nnc(Cc2cccs2)n1-c1ccc(Cl)cc1)NCc1ccc2c(c1)OCO2`, the Potency result is “inactive”.
Turning to `CCN1CCCC1CNc1ncnc2c1[nH]c1ccc(Cl)cc12` (configuration not stated), the Potency is 2.99 µM (active).
Consider `Cc1ccc(OC2(C(=O)NC(C)c3nn[nH]n3)CCNCC2)cc1` (configuration not stated), for which the Potency result was “inactive”.
As to `COc1ccc(CC(=O)N[C@@H]2CN(c3ccccn3)C[C@H]2CN(C)C)cc1`, the Potency result is “inactive”.
On to `c1csc(-c2cn3ccc4ccccc4c3n2)c1`, for which the Potency entry is “inactive”.
For `CC(C)(C)CN[C@H]1C[C@@H](Cc2cc(CN3CCOCC3)on2)C1(C)C`, the Potency entry is “inactive”.
`Cc1ccc(-c2cc3c(=O)n(CCNC(=O)c4ccc[nH]c4=O)ccn3n2)cc1C`: the Potency entry was “inactive”.
With `N#Cc1cccc(C(=O)N2CCCN(Cc3ccncc3)C(c3ccccc3)CC(=O)NCC2)c1` (configuration not stated), the Potency is 7.5 µM (active).
For `COC(=O)c1ccc2c(=O)n(CCCCCC(=O)NCCc3ccccc3)c(=O)[nH]c2c1` the value was “inactive”.
For the molecule `CC1(c2ccccc2)N(Cc2ccccc2)C(=O)OC12CCN(Cc1cccnc1)CC2` (configuration not stated), the Potency was 15.3 µM (active).
With `CCOC(=O)c1nc2cc3n(c(CC(C)C)c-2c1C)CC(C)=C3C`, the Potency was 7.5 µM (active).
Turning to `O=C(Cc1cccc(F)c1)N1CCCC(Cc2nc(C3CCOCC3)no2)C1` (configuration not stated), the Potency result is “inactive”.
The result for `CN1CCN(C(=O)C(C)(C)Oc2nn(Cc3cccc(Cl)c3)c3ccccc23)CC1` reads 7.69 µM (active).
Regarding `CCc1cc2c(Sc3nc4ccccc4s3)ncnc2s1`, the Potency is 1.5 µM (active).
The result for `COc1ccc(C(=O)N2CCC[C@H]2c2nc(-c3ccccc3Cl)no2)cc1OC` reads “inactive”.
Regarding `CC1CCCN(Cc2c(O)ccc3c4c(c(=O)oc23)CCCC4)C1` (configuration not stated), the Potency is 6.68 µM (active).
For `Fc1cc(F)cc(CNc2ncncc2-c2nc(-c3ccccc3)no2)c1` the value was “inactive”; for `CCc1ccc(CN(C(=O)c2nc(SC)ncc2Cl)C2CCS(=O)(=O)C2)cc1` (configuration not stated), “inactive”.
Take `COCCNc1cc(N2CCN(C3CCCCC3)CC2)c2noc3c2c1C(=O)c1ccccc1-3`: the Potency was 15 µM (active).
On to `Cc1noc(C)c1-c1nccc2c(=O)cc(N(C)c3ccccc3)oc12`, for which the Potency was 17.2 µM (active).
As to `O=C(CN1C2=NCCCN2c2ccccc21)c1ccc(Cl)cc1Cl`, the Potency is 6.68 µM (active).

The record behind these values is PubChem BioAssay AID1347416 (National Center for Advancing Translational Sciences (NCATS), 2020).
